Results published in PubChem BioAssay AID686999 (Broad Institute, 2013).
Measured potencies and affinities stand elsewhere. Inconclusive results are not listed.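 The calls were made as follows: active = active in every separate test run, each with half-maximal potency at or under twice its top valid dose; inconclusive = the separate test runs give conflicting calls; inactive = inactive in every test run, including signal rising instead.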

Assay: Cryptococcus growth inhibition by alamar blue – cell lysis, cherry-picks, replicate tests, mechanism study for C. neoformans antifungal project, dose response (AID 686999)
Conditions: 72 h; series mostly up to 35 µM; activity change, negative = inhibition: at the top concentration

Activity change, negative = inhibition, inactive:
CCCCN1C(=S)NC[C@@H]1Cc1ccccc1 -1.43%
Fc1ccccc1NC(=S)NN(Cc1ccccc1)c1ccccc1 13.9%
O=C(NC(=S)Nc1ccccc1N1CCCC1)c1ccccc1[N+](=O)[O-] 16.2%
